Results reported in paper PMC4336329 (PLoS ONE, 2015).
In all, about 310,000 compounds went through this assay and about 2,200 (0.71%) showed an effect of 50% or more. The effect is printed as a negative number. The entries come from a sample that favours strong results as a whole.

target: human ether-à-go-go-related gene (hERG) potassium channel (human, UniProt Q12809); experiment: primary screen, population patch clamp on CHO cells stably expressing hERG; higher = less effect of the substance
Sequence (Q12809 whole entry, looked up): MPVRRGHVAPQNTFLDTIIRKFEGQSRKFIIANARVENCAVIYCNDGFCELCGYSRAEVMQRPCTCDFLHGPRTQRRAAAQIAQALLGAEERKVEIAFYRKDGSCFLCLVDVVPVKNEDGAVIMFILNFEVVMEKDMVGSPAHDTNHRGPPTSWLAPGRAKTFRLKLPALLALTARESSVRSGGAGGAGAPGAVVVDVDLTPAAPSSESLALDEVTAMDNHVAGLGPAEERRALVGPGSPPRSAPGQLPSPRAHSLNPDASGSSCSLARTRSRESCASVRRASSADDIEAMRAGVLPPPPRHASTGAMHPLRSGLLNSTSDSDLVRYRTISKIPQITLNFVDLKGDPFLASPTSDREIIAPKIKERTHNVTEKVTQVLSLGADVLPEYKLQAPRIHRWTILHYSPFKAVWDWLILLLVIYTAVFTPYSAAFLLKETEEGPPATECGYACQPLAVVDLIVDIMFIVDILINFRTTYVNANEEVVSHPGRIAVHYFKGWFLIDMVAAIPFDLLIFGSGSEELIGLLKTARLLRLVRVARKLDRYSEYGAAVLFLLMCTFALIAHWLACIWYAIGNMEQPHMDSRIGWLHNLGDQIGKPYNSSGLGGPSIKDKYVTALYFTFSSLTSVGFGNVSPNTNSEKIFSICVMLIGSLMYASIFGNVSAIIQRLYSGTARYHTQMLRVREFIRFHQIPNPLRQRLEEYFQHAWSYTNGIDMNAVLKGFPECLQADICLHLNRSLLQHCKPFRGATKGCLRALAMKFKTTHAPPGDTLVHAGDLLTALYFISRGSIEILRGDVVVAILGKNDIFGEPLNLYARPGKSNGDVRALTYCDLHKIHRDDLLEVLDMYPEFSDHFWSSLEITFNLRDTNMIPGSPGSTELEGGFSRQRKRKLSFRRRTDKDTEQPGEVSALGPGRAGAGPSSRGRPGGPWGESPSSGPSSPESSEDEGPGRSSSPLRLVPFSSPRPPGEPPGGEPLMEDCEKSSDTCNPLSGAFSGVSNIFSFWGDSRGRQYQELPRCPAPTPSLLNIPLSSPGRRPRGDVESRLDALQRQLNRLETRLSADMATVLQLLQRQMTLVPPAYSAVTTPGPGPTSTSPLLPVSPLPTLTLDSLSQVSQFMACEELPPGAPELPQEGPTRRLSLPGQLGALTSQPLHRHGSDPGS
Method: Briefly, Chinese hamster ovary (CHO) cells stably expressing the hERG channel were dislodged from tissue culture flasks and dispensed into PPC plates. […] During the recording, background leak currents were estimated by a 100 ms step to -80 mV from an initial holding potential of -70 mV and subtracted from the subsequent current measurement. The campaign was conducted in two phases using slight differences in recording protocol. In the first phase, the initial voltage pulse used a 100 ms step to -30 mV from a holding potential of -70 mV, a 2 s conditioning step to +25 mV, and a 2 s test step to -30 mV. During the second phase of the screen, the potential during the conditioning step was raised to +45 mV. In both phases of the campaign, a secondary voltage pulse was applied using the same parameters as the second phase initial pulse. The initial and secondary pulses were applied in the absence of compound, and upon application of 1 μM and 10 μM test concentrations. Small molecule effects on hERG current density were quantified by […].

Row | SMILES | hERG current change (%, negative = inhibition) at 1uM [%]
1 | O=C(c1cc(F)ccc1F)C1CCCN(Cc2cccn2-c2ccccn2)C1 (stereo not drawn) | -83.1
2 | CCOC(=O)C1CCN(C(=O)Nc2ccc3snnc3c2)CC1 | 3.17
3 | Brc1ccccc1OCCCN1CCCCCC1.O=C(O)C(=O)O | -59.2
4 | c1ccc2c(c1)OCCOCCOCCOCCOc1ccccc1OCCOCCOCCO2 | -11.5
5 | c1ccc(Nc2nn[nH]n2)cc1 | 10.1
6 | COc1cc(/C(C)=N/N2CCN(Cc3ccc(C)cc3)CC2)ccc1O | -3.97
7 | CCCC(=O)N(Cc1cc(=O)[nH]c2ccccc12)c1ccccc1C | 13.1
8 | COc1ccc2[nH]c(C)c(C(=O)CN3CCN(C/C=C/c4ccccc4)CC3)c2c1 | 5.17
9 | COc1ccc(NC(=O)C2CCC(C)(C(=O)O)C2(C)C)cc1 (stereo not drawn) | 11.1
10 | CCOc1ccccc1NC(=O)C(c1ccccc1)N1CCN(CC(=O)N2CCOCC2)CC1 (stereo not drawn) | -79.7
11 | COc1ccc(N=C(C)C2=C(O)COC2=O)cc1 | 4.93
12 | CCN(Cc1ccccc1)C(=O)CN1C(=S)NC(C)(C)CC1C (stereo not drawn) | 3.12
13 | CCOc1ccccc1NC1c2ccccc2C(=O)N1Cc1ccco1 (stereo not drawn) | 7.42
14 | Br.O=C(CN1C2=NCCN2c2ccccc21)c1ccc(Br)cc1 | -28.4
15 | CCOC(=O)C1(Cc2cccc(F)c2)CCN(CC2CC2)CC1 | -2.54
16 | COc1ccc(-c2cc(C)no2)cc1S(=O)(=O)Nc1cccc(C)c1 | 15.5
17 | Cn1cc(CN2CCC(n3nccc3NC(=O)c3ccccc3Cl)CC2)c2ccccc21 | -47.6
18 | COc1cc(C(=O)Nc2ccc(C)cc2)c2ccccc2n1 | 7.49
19 | Brc1ccccc1OCCCCN1CCCCC1 | -1.28
20 | CN1/C(=C\C=C\C2=[N+](C)c3ccc4ccccc4c3C2(C)C)C(C)(C)c2ccccc21.[O-][Cl+3]([O-])([O-])[O-] | -43.6
21 | Cc1cc(N2CCN(C(=O)c3ccco3)CC2)c2ccccc2n1 | -68.6
22 | Cc1ccc(OCC(=O)N2CCc3ccccc32)cc1 | 10.7
23 | Cc1ccc(S(=O)(=O)CCC(=O)N2CCN(c3ccc([N+](=O)[O-])cc3)CC2)cc1 | -49.9
24 | Cc1c(Cl)c(C(=O)Nc2nc3ccccc3n2CCN2CCCCC2)nn1C | -61.5

Row | SMILES | hERG current change (%, negative = inhibition) at 1uM [%]
25 | COc1ccc(N2CCN(CC(=O)Nc3ccc(SC(F)F)cc3)CC2)cc1 | -35.8
26 | Cc1ccc(Cl)cc1N1CCN(C(=O)c2cc3c(=O)[nH]c4ccccc4c3n2C)CC1 | 10.4
27 | O=C(NCC1CCCO1)c1ccc(S(=O)(=O)Nc2ccccc2F)cc1 (stereo not drawn) | 7.53
28 | Cn1c(CSCc2ccccc2)nnc1SCC(=O)Nc1nccs1 | -17.6
29 | CC(=O)c1cccc(OCC(O)CN2CC=C(c3ccccc3)CC2)c1.O=C(O)C(=O)O (stereo not drawn) | -50
30 | COc1cc(C(=O)NCCOc2ccccc2)cc(OC)c1OC | 16.3
31 | CCOC(=O)C1(Cc2ccccc2C(F)(F)F)CCN(CCCn2cccn2)CC1 | -49.2
32 | C=CCN(CC=C)CCOc1ccccc1[N+](=O)[O-].O=C(O)C(=O)O | 1.55
33 | OCC1(Cc2ccc(Cl)cc2)CCN(CCCc2ccccc2)CC1 | -83.6
34 | CCc1nc(SCC(=O)NC2CC2)c2c(C)c(C)sc2n1 | -4.16
35 | COc1cccc(CC2(CO)CCN(Cc3cccn3-c3cccnc3)CC2)c1 | -6.04
36 | CCCCn1c(=NC(=O)c2ccco2)c(C(=O)OCC)cc2c(=O)n3cccc(C)c3nc21 | -16.5
37 | C[C@]1(C(=O)NCCc2c[nH]c3ccccc23)C=C[C@@H](Cc2ccccc2)N1C(=O)c1ccccc1 | 7.98
38 | CCCCCCCCCCOC(=O)Cn1c(COc2cccc(C)c2)[n+](C)c2ccccc21.[Cl-] | -43.9
39 | COCCN(C(=O)CSc1nc2ccccc2c(=O)n1CC(C)C)c1c(N)n(Cc2ccccc2)c(=O)[nH]c1=O | 11.8
40 | Cc1ccc2nc(NCCO)nc(-c3ccccc3)c2c1 | 1.36
41 | O=C1CCC([N+](=O)[O-])C(c2cc(Br)ccc2F)N1 (stereo not drawn) | 14.5
42 | Cc1cc(=O)oc2cc(OCC(=O)N3CCCC3)c(Cl)cc12 | 1.63
43 | CCOc1ccc(CN2CCN(Cc3cc4c(cc3Cl)OCO4)CC2CCO)cc1 (stereo not drawn) | -62.9
44 | O=C(c1noc2c1CCCC2)N1CCN(c2ccc(F)cc2)CC1 | 20
45 | c1ccc2c(N3CCCCC3)nc(N3CCOCC3)nc2c1 | -7.24
46 | Cc1ccc(-c2nn3nnnc3c3ccccc23)cc1C | -5.22
47 | Brc1ccc(C=Nc2ccc3c(c2)OCCOCCOCCO3)s1 | -58.3
48 | COc1ccc(CN2C=C3C(=O)C(C)(OC(=O)C4CCCC4)C(=O)C=C3C=C2c2ccsc2)cc1 (stereo not drawn) | -2.57

Row | SMILES | hERG current change (%, negative = inhibition) at 1uM [%]
49 | CSc1ccc(C2CC(=O)Nc3nc(SC)[nH]c(=O)c32)cc1 (stereo not drawn) | 17
50 | CCCCN=C(C)C1=C(O)CSC1=O | 15.8
51 | O=C(CSc1nc2[nH]ncc2c(=O)[nH]1)Nc1ccc(F)cc1 | 13.3
52 | Cc1nn(-c2ccccc2)c(Cl)c1/C=N/O | 4.67
53 | COc1ccc(/C=C(\NC(=O)c2ccc(C)cc2)C(=O)NCCCn2ccnc2)cc1 | -91.7
54 | COC(=O)COc1ccc(NC(=O)C(c2ccccc2)c2ccccc2)cc1 | 6.63
55 | CC(C)Cc1ccc(CN2CCCC(NC(=O)c3ccnn3C)C2)cc1 (stereo not drawn) | -50.4
56 | Fc1ccc(Cn2nnnc2C(c2cccs2)N2CCCCCC2)cc1 (stereo not drawn) | 0.84
57 | COc1ccc(CC(=O)NCC2CCCN(Cc3ccc(OC)cc3F)C2)cc1 (stereo not drawn) | 6.22
58 | COc1ccc(/C=N/NC(=O)c2ccccc2F)cc1CN1CCN(c2ccc(F)cc2)CC1 | -64.4
59 | Cc1ccc(CN2CCN(Cc3cccn3-c3nccs3)CC2CCO)cc1 (stereo not drawn) | -79.7
60 | CCOC(=O)/C(C#N)=C/C=C1\C=Cc2ccccc2N1CC | 14.8
61 | CCOC(=O)c1cc2[nH]c3ccccc3c2[n+](-c2ccc([N+](=O)[O-])cc2)c1N.O=C([O-])C(F)(F)F | -13.8
62 | CC(Nc1nc(N2CCN(S(C)(=O)=O)CC2)nc2ccccc12)c1ccccc1 (stereo not drawn) | -14
63 | CC(=O)Nc1sc2c(c1C#N)CCC(C)C2 (stereo not drawn) | 11.7
64 | S=C(NN=C1C2CC3CC(C2)CC1C3)Nc1ccccc1 | 11.9
65 | CCOc1ccc(OCC)c(S(=O)(=O)NNC(=O)c2c(C)nc3ccccn23)c1 | 5.91
66 | NC(=NCCc1ccc(Cl)cc1)NS(=O)(=O)c1ccccc1 | 9.74
67 | COc1ccc(-c2noc(CSc3nc4ccccc4c(=O)n3-c3ccccc3)n2)cc1 | 1.58
68 | COc1ccc(NC(=O)COc2cccnc2[N+](=O)[O-])cc1OC | 15.8
69 | CCOc1ccc(CCNC(=O)c2cc3sccc3n2CC)cc1OCC | 14.1
70 | O=C(Nc1ccccc1)c1cc(S(=O)(=O)N2CCCCC2)ccc1N1CCOCC1 | 12.6
71 | Cc1cc2c(NC3CCCCC3)ncnc2s1.Cl | 12
72 | COC(=O)c1ccc(N2C(=O)CC(N(C)Cc3ccccc3)C2=O)cc1 (stereo not drawn) | 13.1

Row | SMILES | hERG current change (%, negative = inhibition) at 1uM [%]
73 | CCOc1ccc(NC(=O)CN(C)C(=O)c2ccc(NC3CC3)c([N+](=O)[O-])c2)cc1OCC | -18.3
74 | CCCN(CCC)CCCNC(=O)c1cn(CC)c2ccc(S(=O)(=O)N3CCc4ccccc4C3)cc2c1=O | -47.9
75 | O=C(/C=C/c1cn(-c2ccccc2)nc1-c1cccc(Cl)c1)N1CCN(c2ccccn2)CC1 | 11
76 | O=C(CNC(=O)/C(=C/c1ccccc1)NC(=O)c1ccc(Br)cc1)OCc1ccccc1 | 2.24
77 | O=C(N/N=C/c1ccc(Cl)s1)C(O)c1ccccc1 (stereo not drawn) | 16.4
78 | Cc1cc(C(=O)NN=C(Cc2ccccc2)Cc2ccccc2)c(C)o1 | 4.29
79 | Cc1ccc(CN2CCN(Cc3cccn3-c3ccc(Cl)cn3)CC2CCO)o1 (stereo not drawn) | 0.259
80 | C=CCOC(=O)C1=C[C@H](c2ccc(C(F)(F)F)cc2)C[C@H](OCCCCO)O1 | 9.6
81 | OCC1(Cc2ccccc2)CCN(C2CCN(c3ccc(F)c(F)c3)CC2)CC1 | -124
82 | COCCNC(=S)NC12CC3CC(CC(C3)C1)C2 | 11.3
83 | N#Cc1ccc(CN2CCN(C(=O)c3ccc(S(=O)(=O)N4CCCCCC4)cc3)CC2)cc1 | -5.24
84 | CCOC(=O)c1c(NC(=S)Nc2ccccc2)sc2c1CCN(C)C2 | -62.8
85 | CN(CC(=O)Nc1ccccc1Br)C(=O)c1sccc1-c1ccccc1 | -0.469
86 | CCOc1ccccc1NC(=O)CSc1nnc(Cc2cccn2C)n1-c1ccc(F)cc1 | -8.2
87 | Cc1ccc(NC(=O)CN2CCC(C(=O)c3ccc(F)cc3)CC2)cc1 | -50.1
88 | COc1ccccc1/C=C/CN1CCCC(CO)(CCc2ccccc2)C1 (stereo not drawn) | -31.4
89 | COc1ccc(CN2CCN(Cc3ccccc3C(F)(F)F)CC2)c(OC)c1.O=C(O)C(=O)O | -39.5
90 | CC(C)(C)c1csc(NC(=O)c2c(F)c(F)c(F)c(F)c2F)n1 | -2.19
91 | COc1cccc(-c2nc(CS(=O)(=O)CC(=O)NCCCN3CCc4ccccc4C3)c(C)o2)c1 | -56.3
92 | CCOCCCN(C)C1CCN(C(=O)c2oc3ccccc3c2NC(=O)Cc2ccc(F)cc2)CC1 | -85.2
93 | Cc1ccc(OCC(=O)Nc2ccc3c(c2)nc(CCN2CCC(C)CC2)n3C)cc1 | -53.3
94 | CC(C)CNS(=O)(=O)c1ccc(NC(=O)Cn2nc(-c3ccc(F)cc3)ccc2=O)cc1 | 7.17
95 | C=CCc1cccc2cc(C(=O)Nc3ccc(F)cc3)c(=O)oc12 | 6.28
96 | CCOC(=O)COc1ccc(N)cc1CC(NC(C)=O)(C(=O)OCC)C(=O)OCC | -69.6
